This is part of a sample that, as a whole, favours compounds with a hit. Of some 83,000 tested, about 20% had one in any assay.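 In brief: 96-well plates, 48 h treatment, single concentration, percent growth endpoint.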 A number with no mark means an inactive call. Active and inactive are the calls of the source. The calls were made as follows: active = growth percent below 10; inactive = the rest.
Key:
Experiment in all cases: NCI-60 one-dose screen, 48 h (100 = growth as untreated, 0 = no growth, -100 = all killed)
Details in all cases: 10 µM unless noted
HCT-15 colon = system: HCT-15 colon
HT29 colon = system: HT29 colon
SNB-75 CNS = system: SNB-75 CNS
SNB-19 CNS = system: SNB-19 CNS
U251 CNS = system: U251 CNS
PC-3 prostate = system: PC-3 prostate
UACC-62 melanoma = system: UACC-62 melanoma
LOX IMVI melanoma = system: LOX IMVI melanoma
SK-MEL-28 melanoma = system: SK-MEL-28 melanoma
SK-MEL-2 melanoma = system: SK-MEL-2 melanoma
EKVX NSCLC = system: EKVX NSCLC
SN12C renal = system: SN12C renal
UO-31 renal = system: UO-31 renal
TK-10 renal = system: TK-10 renal
ACHN renal = system: ACHN renal
CAKI-1 renal = system: CAKI-1 renal
A498 renal = system: A498 renal
CCRF-CEM leukemia = system: CCRF-CEM leukemia
MOLT-4 leukemia = system: MOLT-4 leukemia

SMILES | growth (HCT-15 colon) [%] | growth (HT29 colon) | growth (SNB-75 CNS) | growth (SNB-19 CNS) [%] | growth (U251 CNS) [%] | growth (PC-3 prostate) [%] | growth (UACC-62 melanoma) [%] | growth (LOX IMVI melanoma) [%] | growth (SK-MEL-28 melanoma) [%] | growth (SK-MEL-2 melanoma) [%] | growth (EKVX NSCLC) [%] | growth (SN12C renal) [%] | growth (UO-31 renal) [%] | growth (TK-10 renal) [%] | growth (ACHN renal) [%] | growth (CAKI-1 renal) [%] | growth (A498 renal) | growth (CCRF-CEM leukemia) [%] | growth (MOLT-4 leukemia) [%]
COc1ccc(-c2n[nH]nc2-c2csc3ccccc23)cc1OC | 16.4 | 8.59% (active) | 1.72% (active) | 30.4 | 22.1 | 27.8 | 27.7 | 24.2 | 50.2 | 15 | 45.8 | 34 | 35.1 | 53.2 | 37.7 | 23.2 | 1.02% (active) | 22.8 | 11
CCCCN(CCCC)CCCn1c(-c2ccccc2)ccc1-c1ccccc1 | 55.3 | 33.1% | 83.4% | 83.4 | 58.3 | 48 | 82.4 | 68.7 | 88.8 | 93.5 | 49.6 | 70.7 | 56.9 | 83.1 | 62.9 | 59.8 | 59.3% | 44.3 | 55
c1ccc(Cn2cc(-c3nc4ccccc4s3)c3cccnc32)cc1 | 109 | 100% | 91% | 110 | 100 | 97 | 97.6 | 99.3 | 113 | 102 | 80.5 | 94.5 | 76.7 | 118 | 105 | 92.9 | 104% | 112 | 105
COc1ccc(-c2nn(-c3ccc(Cl)cc3)cc2-c2nc3ccccc3[nH]2)cc1 | 103 | 84.5% | 76.6% | 91.9 | 104 | 81.5 | 75.8 | 82.1 | 99.5 | 101 | 85.2 | 85.7 | 44.4 | 91.2 | 89.5 | 92 | 100% | 99.9 | 81.8
COc1cc2c(cc1-c1c(C)noc1C)ncc1nc(C3CCC(F)(F)CC3)n([C@H](C)COC(F)F)c12 | 16.8 | 17.3% | 37% | 47.7 | 46.8 | 33.1 | 17.8 | 14.8 | 54.4 | 65.7 | 48.1 | 51 | 25.3 | 27.1 | 37.5 | 35.4 | -22.8% (active) | 50.3 | 48.9
COC[C@H](C)n1c(C2CCOCC2)nc2cnc3cc(-c4c(C)noc4C)c(OC)cc3c21 | 34.6 | 23.4% | 31.2% | 64.8 | 54.1 | 44.8 | 31.7 | 27 | 59 | 76.6 | 59.7 | 76.1 | 19.5 | 29.4 | 43.7 | 16.2 | 5.12% (active) | 61.4 | 42.2
O=C1C=C(O)C(=O)C(CC2=C(O)C(=O)C=C(O)C2=O)=C1O | 105 | 107% | 83.5% | 112 | 102 | 95.2 | 103 | 89.9 | 110 | 104 | 102 | 97.8 | 94.6 | 106 | 97.5 | 104 | 86.6% | 115 | 104

Source: PubChem BioAssay (NCI)
